# Tests used:
# Assay in all cases: DAPPL (digital affinity profiling via proximity ligation, sequencing); 10 mM Tris-HCl pH 7.5, 50 mM NaCl, 1 mM DTT, 4% glycerol, room temperature, 30 min; GST-TFs on glutathione beads, 16-mer random dsDNA library, 0.1% formaldehyde crosslink after washing; high values mean tight binding
# FEV = target: T1, FEV (Homo sapiens, UniProt Q99581 1-238); settings: protein: recombinant; tags: N-terminal GST; dsDNA, one strand shown
# T1 sequence: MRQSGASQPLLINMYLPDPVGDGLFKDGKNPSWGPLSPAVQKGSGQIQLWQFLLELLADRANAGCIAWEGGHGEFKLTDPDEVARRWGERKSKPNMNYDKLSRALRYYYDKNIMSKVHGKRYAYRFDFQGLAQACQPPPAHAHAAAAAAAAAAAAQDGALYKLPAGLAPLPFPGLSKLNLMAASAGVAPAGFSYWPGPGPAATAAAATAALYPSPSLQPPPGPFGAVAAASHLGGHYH
# Procedure, shortened: (§1)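 Yeast served to express human transcription factors as GST fusions, which were then captured on glutathione beads and labelled with DNA barcodes. Pooled with a tag-only sample, they were incubated with 200 nmole of a 16-mer random double-stranded DNA library for 30 min at room temperature in Tris/NaCl/DTT/glycerol buffer, washed, crosslinked with 0.1% formaldehyde, ligated by proximity, amplified by PCR and sequenced. Dividing each hexamer's read frequency for a factor by its frequency for the tag-only sample gives the binding signal.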
# ETV5 = ETV5 (Homo sapiens, UniProt P41161 1-510); settings: protein: recombinant; tags: N-terminal GST; dsDNA, one strand shown
# Procedure, shortened: as §1
# HSF1 = HSF1 (Homo sapiens, UniProt Q00613 1-529); settings: protein: recombinant; tags: N-terminal GST; chain copies: 3; dsDNA, one strand shown
# Procedure, shortened: as §1
# SPIC = target: T2, SPIC (Homo sapiens, UniProt Q8N5J4 1-248); settings: protein: recombinant; tags: N-terminal GST; dsDNA, one strand shown
# T2 sequence: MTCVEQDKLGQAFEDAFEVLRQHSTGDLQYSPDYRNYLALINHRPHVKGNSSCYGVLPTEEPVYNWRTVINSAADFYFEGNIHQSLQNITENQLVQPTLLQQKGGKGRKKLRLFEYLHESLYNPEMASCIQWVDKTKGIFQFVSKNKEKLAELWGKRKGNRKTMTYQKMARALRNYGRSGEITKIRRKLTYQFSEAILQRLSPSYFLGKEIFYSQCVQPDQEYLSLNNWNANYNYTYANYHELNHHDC
# Procedure, shortened: as §1
# ELF4 = ELF4 (Homo sapiens, UniProt Q99607 1-663); settings: protein: recombinant; tags: N-terminal GST; dsDNA, one strand shown
# Procedure, shortened: as §1
# ELK4 = target: T3, ELK4 (Homo sapiens, UniProt P28324-2 1-405); settings: protein: recombinant; tags: N-terminal GST; dsDNA, one strand shown
# T3 sequence: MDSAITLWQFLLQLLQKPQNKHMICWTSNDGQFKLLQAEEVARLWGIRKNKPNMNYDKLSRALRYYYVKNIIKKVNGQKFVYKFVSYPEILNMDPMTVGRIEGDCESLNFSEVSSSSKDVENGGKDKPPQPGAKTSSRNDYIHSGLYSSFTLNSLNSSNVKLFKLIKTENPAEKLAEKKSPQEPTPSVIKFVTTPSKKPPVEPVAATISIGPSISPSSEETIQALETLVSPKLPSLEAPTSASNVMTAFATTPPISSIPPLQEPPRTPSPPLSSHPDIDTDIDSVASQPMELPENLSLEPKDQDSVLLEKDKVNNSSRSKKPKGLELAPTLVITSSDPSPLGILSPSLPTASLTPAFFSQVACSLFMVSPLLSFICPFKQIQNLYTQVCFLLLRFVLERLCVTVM
# Procedure, shortened: as §1
# ETV2 = target: T4, ETV2 (Homo sapiens, UniProt O00321 1-342); settings: protein: recombinant; tags: N-terminal GST; dsDNA, one strand shown
# T4 sequence: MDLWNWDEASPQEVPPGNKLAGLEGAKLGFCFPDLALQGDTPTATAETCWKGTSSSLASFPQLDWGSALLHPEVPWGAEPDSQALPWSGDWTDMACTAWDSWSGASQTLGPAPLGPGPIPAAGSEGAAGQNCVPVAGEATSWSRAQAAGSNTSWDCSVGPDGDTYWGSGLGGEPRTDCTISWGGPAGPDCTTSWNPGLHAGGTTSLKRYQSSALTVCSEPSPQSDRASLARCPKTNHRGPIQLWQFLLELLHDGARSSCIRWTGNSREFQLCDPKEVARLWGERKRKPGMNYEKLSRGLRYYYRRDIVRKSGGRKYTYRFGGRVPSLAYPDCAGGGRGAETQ
# Procedure, shortened: as §1
# ELF3 = target: T5, ELF3 (Homo sapiens, UniProt P78545 1-371); settings: protein: recombinant; tags: N-terminal GST; dsDNA, one strand shown
# T5 sequence: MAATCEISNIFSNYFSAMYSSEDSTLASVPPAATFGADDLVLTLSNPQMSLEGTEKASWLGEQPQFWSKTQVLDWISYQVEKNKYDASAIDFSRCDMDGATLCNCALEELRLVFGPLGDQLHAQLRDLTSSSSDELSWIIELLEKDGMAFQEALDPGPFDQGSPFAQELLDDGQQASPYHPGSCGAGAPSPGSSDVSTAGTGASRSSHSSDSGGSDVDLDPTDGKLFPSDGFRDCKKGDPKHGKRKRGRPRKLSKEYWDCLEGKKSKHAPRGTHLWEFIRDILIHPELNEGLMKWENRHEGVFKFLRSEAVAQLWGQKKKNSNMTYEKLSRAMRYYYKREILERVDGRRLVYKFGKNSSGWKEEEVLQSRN
# Procedure, shortened: as §1
# CRX = CRX (Homo sapiens, UniProt O43186 1-299); settings: protein: recombinant; tags: N-terminal GST; dsDNA, one strand shown
# Procedure, shortened: as §1
# ETV1 = ETV1 (Homo sapiens, UniProt P50549 1-477); settings: protein: recombinant; tags: N-terminal GST; dsDNA, one strand shown
# Procedure, shortened: as §1
# Sequence of CRX (O43186 whole entry): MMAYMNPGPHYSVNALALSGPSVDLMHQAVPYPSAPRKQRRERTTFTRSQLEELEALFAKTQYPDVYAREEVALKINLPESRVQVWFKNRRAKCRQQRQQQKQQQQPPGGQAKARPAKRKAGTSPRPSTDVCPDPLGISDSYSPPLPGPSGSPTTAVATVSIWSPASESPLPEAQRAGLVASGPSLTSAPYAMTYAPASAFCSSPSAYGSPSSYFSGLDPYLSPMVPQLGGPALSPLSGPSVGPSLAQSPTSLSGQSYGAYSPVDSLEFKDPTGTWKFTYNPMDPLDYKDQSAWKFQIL
# Sequence of ETV1 (P50549 whole entry): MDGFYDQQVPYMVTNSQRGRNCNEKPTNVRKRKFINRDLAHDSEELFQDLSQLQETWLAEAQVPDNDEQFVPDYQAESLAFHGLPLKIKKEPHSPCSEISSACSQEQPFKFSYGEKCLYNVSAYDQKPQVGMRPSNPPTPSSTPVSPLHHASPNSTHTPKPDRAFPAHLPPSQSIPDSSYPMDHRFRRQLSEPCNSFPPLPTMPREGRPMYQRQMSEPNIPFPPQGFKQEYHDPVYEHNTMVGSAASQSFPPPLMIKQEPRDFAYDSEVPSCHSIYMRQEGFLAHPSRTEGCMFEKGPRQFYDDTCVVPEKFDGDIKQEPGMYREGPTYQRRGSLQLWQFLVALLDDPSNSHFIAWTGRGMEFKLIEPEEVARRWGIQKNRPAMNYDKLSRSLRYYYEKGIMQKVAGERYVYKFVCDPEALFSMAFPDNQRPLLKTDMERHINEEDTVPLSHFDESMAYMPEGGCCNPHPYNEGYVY
# Sequence of HSF1 (Q00613 whole entry): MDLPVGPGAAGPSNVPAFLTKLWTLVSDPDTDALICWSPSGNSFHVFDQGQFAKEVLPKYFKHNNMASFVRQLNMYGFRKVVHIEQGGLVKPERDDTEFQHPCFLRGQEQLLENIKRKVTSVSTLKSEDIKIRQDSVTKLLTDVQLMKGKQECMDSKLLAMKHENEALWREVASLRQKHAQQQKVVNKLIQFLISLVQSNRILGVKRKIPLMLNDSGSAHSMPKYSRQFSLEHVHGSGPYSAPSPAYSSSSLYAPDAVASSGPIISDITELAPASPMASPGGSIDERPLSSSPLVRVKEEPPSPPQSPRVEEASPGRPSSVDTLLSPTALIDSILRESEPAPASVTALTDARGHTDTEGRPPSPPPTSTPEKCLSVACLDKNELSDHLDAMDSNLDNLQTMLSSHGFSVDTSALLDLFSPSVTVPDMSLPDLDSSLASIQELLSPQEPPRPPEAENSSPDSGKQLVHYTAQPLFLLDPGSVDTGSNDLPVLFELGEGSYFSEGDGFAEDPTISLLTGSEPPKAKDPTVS
# Sequence of ETV5 (P41161 whole entry): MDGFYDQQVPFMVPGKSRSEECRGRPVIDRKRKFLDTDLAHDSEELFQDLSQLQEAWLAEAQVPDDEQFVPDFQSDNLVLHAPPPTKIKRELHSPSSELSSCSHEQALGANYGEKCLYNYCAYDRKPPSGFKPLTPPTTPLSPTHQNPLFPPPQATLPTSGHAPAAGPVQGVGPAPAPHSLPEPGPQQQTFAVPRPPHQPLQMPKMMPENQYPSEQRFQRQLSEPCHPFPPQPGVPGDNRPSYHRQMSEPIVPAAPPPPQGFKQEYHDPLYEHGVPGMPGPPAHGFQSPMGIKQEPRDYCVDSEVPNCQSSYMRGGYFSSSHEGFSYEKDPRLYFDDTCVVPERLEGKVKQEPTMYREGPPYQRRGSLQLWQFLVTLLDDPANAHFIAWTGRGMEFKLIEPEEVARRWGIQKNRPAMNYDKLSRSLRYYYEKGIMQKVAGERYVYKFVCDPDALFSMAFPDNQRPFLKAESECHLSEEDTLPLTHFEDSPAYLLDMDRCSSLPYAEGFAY
# Sequence of ELF4 (Q99607 whole entry): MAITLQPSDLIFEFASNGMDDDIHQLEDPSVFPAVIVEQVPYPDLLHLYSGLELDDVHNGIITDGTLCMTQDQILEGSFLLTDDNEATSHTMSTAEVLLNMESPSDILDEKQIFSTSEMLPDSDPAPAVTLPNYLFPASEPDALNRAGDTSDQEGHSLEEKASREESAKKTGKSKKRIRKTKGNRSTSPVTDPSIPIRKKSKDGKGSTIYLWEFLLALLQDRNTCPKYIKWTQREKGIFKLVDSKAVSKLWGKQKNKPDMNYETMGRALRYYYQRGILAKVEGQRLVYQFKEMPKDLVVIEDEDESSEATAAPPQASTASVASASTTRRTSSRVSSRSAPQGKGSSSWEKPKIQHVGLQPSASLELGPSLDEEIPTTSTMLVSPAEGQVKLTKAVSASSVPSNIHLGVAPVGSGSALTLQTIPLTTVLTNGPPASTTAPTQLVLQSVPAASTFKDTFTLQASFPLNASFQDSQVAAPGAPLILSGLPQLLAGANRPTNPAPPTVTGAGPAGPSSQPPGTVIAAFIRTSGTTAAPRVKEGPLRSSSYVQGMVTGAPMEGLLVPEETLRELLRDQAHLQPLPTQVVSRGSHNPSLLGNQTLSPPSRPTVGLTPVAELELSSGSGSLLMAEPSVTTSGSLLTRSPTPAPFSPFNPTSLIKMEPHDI
sequence,measurement,setting,value
TGTAAA,binding signal,FEV,"1.08 fold enrichment (6-mer frequency, TF over GST control)"
same,binding signal,ETV5,"1.16 fold enrichment (6-mer frequency, TF over GST control)"
same,binding signal,HSF1,"1.2 fold enrichment (6-mer frequency, TF over GST control)"
same,binding signal,SPIC,"1.24 fold enrichment (6-mer frequency, TF over GST control)"
same,binding signal,ELF4,"1.13 fold enrichment (6-mer frequency, TF over GST control)"
same,binding signal,ELK4,"1.1 fold enrichment (6-mer frequency, TF over GST control)"
same,binding signal,ETV2,"1.16 fold enrichment (6-mer frequency, TF over GST control)"
same,binding signal,ELF3,"1.23 fold enrichment (6-mer frequency, TF over GST control)"
same,binding signal,CRX,"1.2 fold enrichment (6-mer frequency, TF over GST control)"
same,binding signal,ETV1,"1.14 fold enrichment (6-mer frequency, TF over GST control)"
GCTGAA,binding signal,FEV,"1.03 fold enrichment (6-mer frequency, TF over GST control)"
same,binding signal,ETV5,"1.16 fold enrichment (6-mer frequency, TF over GST control)"
same,binding signal,HSF1,"1.04 fold enrichment (6-mer frequency, TF over GST control)"
same,binding signal,SPIC,"1.31 fold enrichment (6-mer frequency, TF over GST control)"
same,binding signal,ELF4,"1.1 fold enrichment (6-mer frequency, TF over GST control)"
same,binding signal,ELK4,"1.23 fold enrichment (6-mer frequency, TF over GST control)"
same,binding signal,ETV2,"1.21 fold enrichment (6-mer frequency, TF over GST control)"
same,binding signal,ELF3,"1.18 fold enrichment (6-mer frequency, TF over GST control)"
same,binding signal,CRX,"1.05 fold enrichment (6-mer frequency, TF over GST control)"
same,binding signal,ETV1,"1.05 fold enrichment (6-mer frequency, TF over GST control)"
ATTTGT,binding signal,FEV,"1.34 fold enrichment (6-mer frequency, TF over GST control)"
same,binding signal,ETV5,"1.41 fold enrichment (6-mer frequency, TF over GST control)"
same,binding signal,HSF1,"1.33 fold enrichment (6-mer frequency, TF over GST control)"
same,binding signal,SPIC,"1.35 fold enrichment (6-mer frequency, TF over GST control)"
same,binding signal,ELF4,"1.32 fold enrichment (6-mer frequency, TF over GST control)"
same,binding signal,ELK4,"1.45 fold enrichment (6-mer frequency, TF over GST control)"
same,binding signal,ETV2,"1.44 fold enrichment (6-mer frequency, TF over GST control)"
same,binding signal,ELF3,"1.41 fold enrichment (6-mer frequency, TF over GST control)"
same,binding signal,CRX,"1.58 fold enrichment (6-mer frequency, TF over GST control)"
same,binding signal,ETV1,"1.23 fold enrichment (6-mer frequency, TF over GST control)"
CATCTG,binding signal,FEV,"1.33 fold enrichment (6-mer frequency, TF over GST control)"
same,binding signal,ETV5,"1.2 fold enrichment (6-mer frequency, TF over GST control)"
same,binding signal,HSF1,"1.25 fold enrichment (6-mer frequency, TF over GST control)"
same,binding signal,SPIC,"1.28 fold enrichment (6-mer frequency, TF over GST control)"
same,binding signal,ELF4,"1.25 fold enrichment (6-mer frequency, TF over GST control)"
same,binding signal,ELK4,"1.39 fold enrichment (6-mer frequency, TF over GST control)"
same,binding signal,ETV2,"1.16 fold enrichment (6-mer frequency, TF over GST control)"
same,binding signal,ELF3,"1.37 fold enrichment (6-mer frequency, TF over GST control)"
same,binding signal,CRX,"1.15 fold enrichment (6-mer frequency, TF over GST control)"
same,binding signal,ETV1,"1.31 fold enrichment (6-mer frequency, TF over GST control)"
AATCGC,binding signal,FEV,"1.08 fold enrichment (6-mer frequency, TF over GST control)"
same,binding signal,ETV5,"1.03 fold enrichment (6-mer frequency, TF over GST control)"
same,binding signal,HSF1,"1.3 fold enrichment (6-mer frequency, TF over GST control)"
same,binding signal,SPIC,"1.08 fold enrichment (6-mer frequency, TF over GST control)"
same,binding signal,ELF4,"1.14 fold enrichment (6-mer frequency, TF over GST control)"
same,binding signal,ELK4,"1.08 fold enrichment (6-mer frequency, TF over GST control)"
same,binding signal,ETV2,"1.04 fold enrichment (6-mer frequency, TF over GST control)"
same,binding signal,ELF3,"1.08 fold enrichment (6-mer frequency, TF over GST control)"
same,binding signal,CRX,"1.62 fold enrichment (6-mer frequency, TF over GST control)"
same,binding signal,ETV1,"1.15 fold enrichment (6-mer frequency, TF over GST control)"
TCCCCG,binding signal,FEV,"1.17 fold enrichment (6-mer frequency, TF over GST control)"
same,binding signal,ETV5,"1.22 fold enrichment (6-mer frequency, TF over GST control)"
same,binding signal,HSF1,"1.16 fold enrichment (6-mer frequency, TF over GST control)"
same,binding signal,SPIC,"1.04 fold enrichment (6-mer frequency, TF over GST control)"
same,binding signal,ELF4,"1.22 fold enrichment (6-mer frequency, TF over GST control)"
same,binding signal,ELK4,"1.12 fold enrichment (6-mer frequency, TF over GST control)"
same,binding signal,ETV2,"1.26 fold enrichment (6-mer frequency, TF over GST control)"
same,binding signal,ELF3,"1.27 fold enrichment (6-mer frequency, TF over GST control)"
same,binding signal,CRX,"1.21 fold enrichment (6-mer frequency, TF over GST control)"
same,binding signal,ETV1,"1.13 fold enrichment (6-mer frequency, TF over GST control)"
TATTCG,binding signal,FEV,"1.06 fold enrichment (6-mer frequency, TF over GST control)"
same,binding signal,ETV5,"1.11 fold enrichment (6-mer frequency, TF over GST control)"
same,binding signal,HSF1,"1.64 fold enrichment (6-mer frequency, TF over GST control)"
same,binding signal,SPIC,"1.17 fold enrichment (6-mer frequency, TF over GST control)"
same,binding signal,ELF4,"1.17 fold enrichment (6-mer frequency, TF over GST control)"
same,binding signal,ELK4,"1.22 fold enrichment (6-mer frequency, TF over GST control)"
same,binding signal,ETV2,"1.24 fold enrichment (6-mer frequency, TF over GST control)"
same,binding signal,ELF3,"1.35 fold enrichment (6-mer frequency, TF over GST control)"
same,binding signal,CRX,"1.43 fold enrichment (6-mer frequency, TF over GST control)"
same,binding signal,ETV1,"1.05 fold enrichment (6-mer frequency, TF over GST control)"
CTGATG,binding signal,FEV,"1.62 fold enrichment (6-mer frequency, TF over GST control)"
same,binding signal,ETV5,"1.65 fold enrichment (6-mer frequency, TF over GST control)"
same,binding signal,HSF1,"1.33 fold enrichment (6-mer frequency, TF over GST control)"
same,binding signal,SPIC,"1.79 fold enrichment (6-mer frequency, TF over GST control)"
same,binding signal,ELF4,"1.79 fold enrichment (6-mer frequency, TF over GST control)"
same,binding signal,ELK4,"1.83 fold enrichment (6-mer frequency, TF over GST control)"
same,binding signal,ETV2,"1.7 fold enrichment (6-mer frequency, TF over GST control)"
same,binding signal,ELF3,"1.65 fold enrichment (6-mer frequency, TF over GST control)"
same,binding signal,CRX,"1.46 fold enrichment (6-mer frequency, TF over GST control)"
same,binding signal,ETV1,"1.61 fold enrichment (6-mer frequency, TF over GST control)"

# From PMC7862700, “An all-to-all approach to the identification of sequence-specific readers for epigenetic DNA modifications on cytosine”
